In PubChem BioAssay (EPA / NIEHS) one finds outcome data, which are given here for 30 compounds.

Records with an inconclusive call do not appear. Activity calls are given as the source filed them. How the source made its calls: active means hit-call score of the fitted dose curve at least 0.9, where 1 is the maximum; inconclusive means response in the unintended direction; inactive means score below 0.9.

Read-out in the assay: alkyl and aryl transferase (GSTA2), GSTA2 (gene 2939)
Description: CLD_GSTA2_24hr: CellzDirect (CLD) Gene Expression Assay for alkyl and aryl transferase (GSTA2) at 24 hours (AID 2283693). As for the experimental part:
CLD_24hr is a cell-based, multiplexed-readout assay that uses hepatocyte, a human liver primary cell, with measurements taken at 24 hours after chemical dosing in a 96-well plate.CLD_GSTA2_24hr is one of 16 assay component(s) measured or calculated from the CLD_24hr assay. It is designed to make measurements of mRNA induction, a form of inducible reporter, as detected with chemiluminescence signals by Quantitative Nuclease Protection Assay (qNPA) technology.Data from the assay component CLD_GSTA2_24hr was analyzed at the endpoint, CLD_GSTA2_24hr, in the positive analysis fitting direction relative to DMSO as the negative control and baseline of activity. Using a type of inducible reporter, gain-of-signal activity can be used to understand changes in the reporter gene as they relate to the gene GSTA2. Furthermore, this assay endpoint can be referred to as a primary readout. To generalize the intended target to other relatable targets, this assay endpoint is annotated to the transferase intended target family, where subfamily is alkyl and aryl transferase.
Human hepatocyte cultures were treated daily for two consecutive days with fresh dosing solutions containing appropriate concentrations of the 320 ToxCast chemicals (chemical identities were blinded to CellzDirect and other ToxCast collaborators), vehicle control (0.2% DMSO), and positive control inducers as summarized in Table 1. Due to the large number of treatment groups and chemicals examined, the ToxCast chemicals were divided into two groups (spanning two independent cultures of hepatocytes from separate donor preparations (Hu778: ToxCast plates 1 and 2; Hu776: ToxCast plates 3 and 4). Each preparation of human hepatocyte cultures was treated with respective vehicle control, medium only control, set of six positive controls/reference chemicals for the five hepatic receptor pathways, and a subset of eight of the ToxCast chemicals (indoxacarb, pyrithiobac-sodium, norflurazon, cyhalofop-butyl, methomyl, thiram, acetochlor, and propiconazole). These replicate data, coupled with internal replicates designed within the blinded ToxCast chemical library, provided additional data to evaluate interindividual differences between hepatocyte preparations and their potential impact on chemical profiles.Cell morphology and integrity were evaluated using phase-contrast microscopy as an indicator of hepatocyte cell health (Tyson & Green, 1987). Cultures for each treatment group (i.e., media, vehicle [0.2% DMSO], positive control inducers [multiple concentrations], and the ToxCast chemicals [multiple concentrations]) were observed and cell morphology was assessed relative to vehicle control cultures at each harvest time point (0, 6, 24, or 48 h). […] Images were evaluated at the conclusion of the study to assess changes in cell integrity and account for the effects of chemical exposure on uncharacteristic changes in concentration-dependent gene expression profiles. The results from these determinations of apparent cytotoxicity were annotated (yes/no) alongside the corresponding qNPA data for reference.At the conclusion of each treatment period, hepatocyte cultures (96-well) were washed with 1 volume of HBSS, lysed by addition of 25 ul ArrayPlate lysis buffer (HTG, Tucson, AZ), and 70 ul/well of Denaturation Oil, denatured by incubation at 95C for 10 min, and frozen at approximately -70C until analysis by nuclease protection assay (qNPA) (Roberts et al., 2007). For qNPA analysis, cell lysates were thawed at 50C for approximately 30 min, qNPA probes were added, and samples were incubated at 95C for 10 min to begin the detection process by denaturing the target RNA, dissociating the duplexes and secondary structure hybridization. At the conclusion of the hybridization period, S1 nuclease reagent was added to each sample to digest all nonprotected nucleotides at 50C for 60-90 min. […]
In the case of `CCCCOC(=O)C(C)Oc1ccc(Oc2ccc(C(F)(F)F)cn2)cc1` (stereo not given), the compound was classed as inactive.
The same measure for `CCCOC(=O)NCCCN(C)C`: “inactive”.
The same measure for `CCOC(=O)C(C)Oc1ccc(Oc2nc3ccc(Cl)cc3o2)cc1` (stereo not given): “inactive”; for `CCCN(CCC)c1c([N+](=O)[O-])cc(C(F)(F)F)c(N)c1[N+](=O)[O-]`: “inactive”.
The entry for `Oc1ccc(C(c2ccc(O)cc2)C(Cl)(Cl)Cl)cc1` is “inactive”; for `C=CCOC(Cn1ccnc1)c1ccc(Cl)cc1Cl` (stereo not given) it is “inactive”.
Regarding `COc1c(Cl)ccc(Cl)c1C(=O)O`, the compound was classed as inactive.
`CCCCOCCOCCOCc1cc2c(cc1CCC)OCO2`: the call was inactive.
The entry for `COC(=O)c1ccccc1S(=O)(=O)NC(=O)Nc1nc(OC(F)F)cc(OC(F)F)n1` is “inactive”; for `CCNc1nc(N)nc(Cl)n1` it is “inactive”.
The entry for `O=C(Nc1ccc([N+](=O)[O-])cc1Cl)c1cc(Cl)ccc1O` is “inactive”; for `COc1nc(C)nc(NC(=O)NS(=O)(=O)c2ccccc2OCCCl)n1` it is “inactive”; for `CCCCCCC(C)OC(=O)COc1nc(F)c(Cl)c(N)c1Cl` (stereo not given) it is “inactive”.
Turning to `COC(=O)c1ccccc1C(=O)O`, the result was inactive.
The entry for `CCCN(CCC)C(=O)SCC` is “inactive”.
The entry for `CCSC(=O)N(CC(C)C)CC(C)C` is “inactive”; for `CCOC(=O)C(C)Oc1ccc(Oc2cnc3cc(Cl)ccc3n2)cc1` (stereo not given) it is “inactive”; for `COCCO` it is “inactive”.
The same measure for `CCCOC(=O)c1ccc(C(=O)OCCC)nc1`: “inactive”; for `CCCCCOC(=O)COc1cc(N2C(=O)C3=C(CCCC3)C2=O)c(F)cc1Cl`: “inactive”.
With `CCCCC(CC)CN1C(=O)C2C3C=CC(C3)C2C1=O` (stereo not given), the result was inactive.
The same measure for `COC(=O)c1c(Cl)nn(C)c1S(=O)(=O)NC(=O)Nc1nc(OC)cc(OC)n1`: “inactive”; for `COC(=O)c1cccc(C)c1S(=O)(=O)NC(=O)Nc1nc(OCC(F)(F)F)nc(N(C)C)n1`: “inactive”; for `N#CSCSc1nc2ccccc2s1`: “inactive”.
The same measure for `CCC(C)OC(=O)N1CCCCC1CCO` (stereo not given): “inactive”; for `c1ccc(Nc2ccccc2)cc1`: “inactive”.
The entry for `COC(=O)c1ccc(CNS(C)(=O)=O)cc1S(=O)(=O)NC(=O)Nc1nc(OC)cc(OC)n1` is “inactive”; for `CC(C)(c1ccc(O)cc1)c1ccc(O)cc1` it is “inactive”.
For the compound `Cc1nn(C)c(Oc2ccccc2)c1C=NOCc1ccc(C(=O)OC(C)(C)C)cc1`, the compound was called inactive.
In the case of `CCC(O)=C1C(=O)CC(C(=O)O)CC1=O` (stereo not given), the compound was called inactive.
